Measured values published in PMC7862700, “An all-to-all approach to the identification of sequence-specific readers for epigenetic DNA modifications on cytosine”.

Experiments:
Assay in all cases: DAPPL (digital affinity profiling via proximity ligation, sequencing); 10 mM Tris-HCl pH 7.5, 50 mM NaCl, 1 mM DTT, 4% glycerol, room temperature, 30 min; GST-TFs on glutathione beads, 16-mer random dsDNA library, 0.1% formaldehyde crosslink after washing; high values mean tight binding
[1] = target: T1, FLI1 (Homo sapiens, UniProt Q01543 1-452); conditions: protein: recombinant; tags: N-terminal GST; dsDNA, one strand shown
T1 sequence: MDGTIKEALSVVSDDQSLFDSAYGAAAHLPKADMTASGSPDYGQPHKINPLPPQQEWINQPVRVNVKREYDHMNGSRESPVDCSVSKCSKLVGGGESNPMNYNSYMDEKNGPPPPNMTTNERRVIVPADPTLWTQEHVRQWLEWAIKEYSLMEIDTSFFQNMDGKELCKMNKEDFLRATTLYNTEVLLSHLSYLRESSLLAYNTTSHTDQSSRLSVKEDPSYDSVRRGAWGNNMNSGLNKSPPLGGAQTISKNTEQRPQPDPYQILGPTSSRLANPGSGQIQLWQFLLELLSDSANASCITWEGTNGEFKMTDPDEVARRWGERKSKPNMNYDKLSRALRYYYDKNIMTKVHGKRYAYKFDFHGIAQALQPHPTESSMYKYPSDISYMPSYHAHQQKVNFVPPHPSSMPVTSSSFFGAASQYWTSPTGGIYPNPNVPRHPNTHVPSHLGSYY
Summary of the method: (§1)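 GST fusions of human transcription factors were expressed in yeast and captured with glutathione beads. Once given DNA barcodes and pooled alongside a tag-only sample, they were incubated for 30 min at room temperature with 200 nmole of a random double-stranded 16-mer DNA library in Tris/NaCl/DTT/glycerol buffer, then washed, crosslinked (0.1% formaldehyde), proximity-ligated, PCR-amplified and sequenced on an Illumina NextSeq500. The binding signal of each hexamer is its read frequency for a factor divided by its frequency for the tag-only sample.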

[2] = target: T2, ELK1 (Homo sapiens, UniProt P19419 1-428); conditions: protein: recombinant; tags: N-terminal GST; dsDNA, one strand shown
T2 sequence: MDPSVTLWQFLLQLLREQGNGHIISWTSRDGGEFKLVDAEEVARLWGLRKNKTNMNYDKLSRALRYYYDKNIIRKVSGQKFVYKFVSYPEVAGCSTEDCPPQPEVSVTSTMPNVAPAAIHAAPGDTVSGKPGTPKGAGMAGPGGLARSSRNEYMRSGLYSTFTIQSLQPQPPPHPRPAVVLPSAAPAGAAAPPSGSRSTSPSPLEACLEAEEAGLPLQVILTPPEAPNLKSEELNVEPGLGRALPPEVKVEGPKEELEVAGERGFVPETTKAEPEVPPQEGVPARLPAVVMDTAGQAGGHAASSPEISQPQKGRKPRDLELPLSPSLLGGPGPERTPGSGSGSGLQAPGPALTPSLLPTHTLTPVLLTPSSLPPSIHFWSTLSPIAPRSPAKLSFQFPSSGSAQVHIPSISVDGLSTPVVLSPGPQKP
Summary of the method: as §1

[3] = target: T3, GABPA (Homo sapiens, UniProt Q06546 1-454); conditions: protein: recombinant; tags: N-terminal GST; dsDNA, one strand shown
T3 sequence: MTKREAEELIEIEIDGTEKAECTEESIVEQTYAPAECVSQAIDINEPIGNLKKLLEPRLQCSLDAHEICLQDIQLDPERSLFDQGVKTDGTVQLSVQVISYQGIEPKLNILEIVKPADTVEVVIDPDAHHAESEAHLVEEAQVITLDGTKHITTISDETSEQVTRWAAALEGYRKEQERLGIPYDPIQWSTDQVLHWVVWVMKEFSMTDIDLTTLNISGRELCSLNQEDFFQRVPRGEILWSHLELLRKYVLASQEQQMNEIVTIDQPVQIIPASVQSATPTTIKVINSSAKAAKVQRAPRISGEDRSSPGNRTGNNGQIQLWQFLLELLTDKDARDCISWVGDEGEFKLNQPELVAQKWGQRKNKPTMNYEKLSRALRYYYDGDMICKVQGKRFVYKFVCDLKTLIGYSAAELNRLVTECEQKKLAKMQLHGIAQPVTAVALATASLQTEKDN
Summary of the method: as §1

[4] = target: T4, ERG (Homo sapiens, UniProt P11308 1-479); conditions: protein: recombinant; tags: N-terminal GST; dsDNA, one strand shown
T4 sequence: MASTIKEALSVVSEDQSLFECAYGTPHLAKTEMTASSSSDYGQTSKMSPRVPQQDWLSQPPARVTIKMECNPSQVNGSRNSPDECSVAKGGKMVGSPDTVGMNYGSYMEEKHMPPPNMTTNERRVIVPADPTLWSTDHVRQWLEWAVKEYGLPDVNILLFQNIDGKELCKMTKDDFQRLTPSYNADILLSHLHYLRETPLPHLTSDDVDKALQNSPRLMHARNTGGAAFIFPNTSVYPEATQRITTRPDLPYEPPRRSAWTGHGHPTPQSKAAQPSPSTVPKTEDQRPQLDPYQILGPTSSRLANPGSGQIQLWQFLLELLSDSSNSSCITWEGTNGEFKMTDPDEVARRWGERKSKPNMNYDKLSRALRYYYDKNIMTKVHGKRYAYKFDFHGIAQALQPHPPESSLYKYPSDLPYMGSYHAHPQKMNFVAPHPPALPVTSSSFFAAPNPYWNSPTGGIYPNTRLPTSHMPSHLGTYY
Summary of the method: as §1

[5] = target: ELF1 (Homo sapiens, UniProt P32519 1-619); conditions: protein: recombinant; tags: N-terminal GST; dsDNA, one strand shown
Sequence of ELF1 (P32519 whole entry): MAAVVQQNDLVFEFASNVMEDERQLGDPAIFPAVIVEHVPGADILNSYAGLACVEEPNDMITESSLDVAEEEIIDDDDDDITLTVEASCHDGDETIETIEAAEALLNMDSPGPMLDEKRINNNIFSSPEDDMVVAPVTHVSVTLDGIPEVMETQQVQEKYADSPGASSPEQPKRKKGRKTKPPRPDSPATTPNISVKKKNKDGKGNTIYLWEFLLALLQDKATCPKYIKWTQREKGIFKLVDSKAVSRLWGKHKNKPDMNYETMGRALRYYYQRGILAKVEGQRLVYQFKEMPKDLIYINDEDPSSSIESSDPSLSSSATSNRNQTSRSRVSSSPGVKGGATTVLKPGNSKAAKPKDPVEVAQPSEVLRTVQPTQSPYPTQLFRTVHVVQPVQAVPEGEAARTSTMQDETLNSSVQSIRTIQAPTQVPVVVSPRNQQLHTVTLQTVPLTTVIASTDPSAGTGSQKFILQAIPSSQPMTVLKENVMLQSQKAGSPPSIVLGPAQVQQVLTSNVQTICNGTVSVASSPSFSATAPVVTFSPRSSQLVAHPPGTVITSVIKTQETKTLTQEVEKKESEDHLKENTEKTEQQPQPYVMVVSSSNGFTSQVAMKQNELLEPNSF
Summary of the method: as §1

[6] = target: T5, EHF (Homo sapiens, UniProt Q9NZC4 1-300); conditions: protein: recombinant; tags: N-terminal GST; dsDNA, one strand shown
T5 sequence: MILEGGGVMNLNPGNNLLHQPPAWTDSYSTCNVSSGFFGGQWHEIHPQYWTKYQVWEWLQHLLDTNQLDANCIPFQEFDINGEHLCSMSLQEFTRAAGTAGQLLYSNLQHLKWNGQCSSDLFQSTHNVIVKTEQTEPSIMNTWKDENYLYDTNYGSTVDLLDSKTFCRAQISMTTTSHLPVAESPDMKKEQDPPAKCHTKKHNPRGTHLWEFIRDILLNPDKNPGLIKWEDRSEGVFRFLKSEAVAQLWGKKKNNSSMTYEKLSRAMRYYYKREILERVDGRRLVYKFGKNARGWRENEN
Summary of the method: as §1

[7] = target: SPI1 (Homo sapiens, UniProt P17947 1-270); conditions: protein: recombinant; tags: N-terminal GST; dsDNA, one strand shown
Summary of the method: as §1

[8] = target: SPIB (Homo sapiens, UniProt Q01892 1-262); conditions: protein: recombinant; tags: N-terminal GST; dsDNA, one strand shown
Sequence of SPIB (Q01892 whole entry): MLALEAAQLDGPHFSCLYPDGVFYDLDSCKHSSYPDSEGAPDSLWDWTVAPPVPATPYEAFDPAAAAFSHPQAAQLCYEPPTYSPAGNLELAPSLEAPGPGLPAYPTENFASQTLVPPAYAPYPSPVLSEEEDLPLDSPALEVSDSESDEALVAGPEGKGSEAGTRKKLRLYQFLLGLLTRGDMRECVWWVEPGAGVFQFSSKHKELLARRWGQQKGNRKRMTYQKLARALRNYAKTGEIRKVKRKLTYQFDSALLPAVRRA
Summary of the method: as §1

[9] = target: T6, ELK3 (Homo sapiens, UniProt P41970 1-407); conditions: protein: recombinant; tags: N-terminal GST; dsDNA, one strand shown
T6 sequence: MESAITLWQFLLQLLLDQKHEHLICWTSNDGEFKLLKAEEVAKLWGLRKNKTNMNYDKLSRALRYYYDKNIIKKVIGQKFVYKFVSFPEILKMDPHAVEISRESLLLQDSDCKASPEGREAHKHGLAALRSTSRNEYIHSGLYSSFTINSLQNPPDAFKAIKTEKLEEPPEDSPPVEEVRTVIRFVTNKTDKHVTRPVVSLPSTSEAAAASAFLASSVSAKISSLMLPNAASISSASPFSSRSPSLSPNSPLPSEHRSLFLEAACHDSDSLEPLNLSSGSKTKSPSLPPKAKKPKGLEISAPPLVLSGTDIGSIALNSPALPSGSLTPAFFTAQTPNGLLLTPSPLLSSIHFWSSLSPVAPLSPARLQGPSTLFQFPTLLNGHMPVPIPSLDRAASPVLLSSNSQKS
Summary of the method: as §1

[10] = target: T7, FEV (Homo sapiens, UniProt Q99581 1-238); conditions: protein: recombinant; tags: N-terminal GST; dsDNA, one strand shown
T7 sequence: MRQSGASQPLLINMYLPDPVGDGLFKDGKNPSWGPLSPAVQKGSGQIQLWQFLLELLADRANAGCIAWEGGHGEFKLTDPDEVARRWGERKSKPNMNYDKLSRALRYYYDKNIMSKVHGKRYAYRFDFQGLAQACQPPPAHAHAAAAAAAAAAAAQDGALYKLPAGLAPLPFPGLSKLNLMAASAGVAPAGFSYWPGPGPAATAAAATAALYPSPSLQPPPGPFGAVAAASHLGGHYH
Summary of the method: as §1

[11] = target: ETV5 (Homo sapiens, UniProt P41161 1-510); conditions: protein: recombinant; tags: N-terminal GST; dsDNA, one strand shown
Sequence of ETV5 (P41161 whole entry): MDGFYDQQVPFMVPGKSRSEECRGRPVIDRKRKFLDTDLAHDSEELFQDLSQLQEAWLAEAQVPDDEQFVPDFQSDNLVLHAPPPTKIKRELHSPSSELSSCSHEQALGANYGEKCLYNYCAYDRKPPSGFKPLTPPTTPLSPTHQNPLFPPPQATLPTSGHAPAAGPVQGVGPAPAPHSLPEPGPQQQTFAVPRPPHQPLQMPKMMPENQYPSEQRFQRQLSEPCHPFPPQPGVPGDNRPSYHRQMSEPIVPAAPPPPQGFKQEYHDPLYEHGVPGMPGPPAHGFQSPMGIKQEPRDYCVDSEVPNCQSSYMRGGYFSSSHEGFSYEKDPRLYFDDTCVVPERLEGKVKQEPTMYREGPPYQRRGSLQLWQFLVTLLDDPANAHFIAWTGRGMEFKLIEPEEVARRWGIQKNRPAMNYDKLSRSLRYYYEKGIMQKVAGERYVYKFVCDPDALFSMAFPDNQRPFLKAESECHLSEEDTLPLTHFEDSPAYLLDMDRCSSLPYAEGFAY
Summary of the method: as §1

[12] = target: HSF1 (Homo sapiens, UniProt Q00613 1-529); conditions: protein: recombinant; tags: N-terminal GST; chain copies: 3; dsDNA, one strand shown
Sequence of HSF1 (Q00613 whole entry): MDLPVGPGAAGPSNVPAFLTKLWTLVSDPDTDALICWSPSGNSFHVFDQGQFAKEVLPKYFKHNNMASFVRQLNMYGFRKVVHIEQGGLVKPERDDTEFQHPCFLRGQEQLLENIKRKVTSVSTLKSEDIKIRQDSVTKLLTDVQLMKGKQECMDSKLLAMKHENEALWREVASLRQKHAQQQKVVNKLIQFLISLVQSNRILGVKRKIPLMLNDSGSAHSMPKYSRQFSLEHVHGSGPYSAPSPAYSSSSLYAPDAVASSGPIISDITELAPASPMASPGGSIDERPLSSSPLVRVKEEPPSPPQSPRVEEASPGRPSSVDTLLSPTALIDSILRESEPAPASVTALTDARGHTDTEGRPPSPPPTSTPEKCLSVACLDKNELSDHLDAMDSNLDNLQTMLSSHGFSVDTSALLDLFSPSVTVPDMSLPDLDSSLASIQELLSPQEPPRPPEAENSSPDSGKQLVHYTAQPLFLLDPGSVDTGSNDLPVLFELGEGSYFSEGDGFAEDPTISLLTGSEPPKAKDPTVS
Summary of the method: as §1

[13] = target: T8, SPIC (Homo sapiens, UniProt Q8N5J4 1-248); conditions: protein: recombinant; tags: N-terminal GST; dsDNA, one strand shown
T8 sequence: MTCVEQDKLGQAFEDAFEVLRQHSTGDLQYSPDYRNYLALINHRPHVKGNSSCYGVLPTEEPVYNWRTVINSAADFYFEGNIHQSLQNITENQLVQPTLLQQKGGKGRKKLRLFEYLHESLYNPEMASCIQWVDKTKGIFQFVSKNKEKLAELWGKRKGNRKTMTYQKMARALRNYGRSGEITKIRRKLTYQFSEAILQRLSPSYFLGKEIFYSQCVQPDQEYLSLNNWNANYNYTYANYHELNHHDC
Summary of the method: as §1

[14] = target: ELF4 (Homo sapiens, UniProt Q99607 1-663); conditions: protein: recombinant; tags: N-terminal GST; dsDNA, one strand shown
Sequence of ELF4 (Q99607 whole entry): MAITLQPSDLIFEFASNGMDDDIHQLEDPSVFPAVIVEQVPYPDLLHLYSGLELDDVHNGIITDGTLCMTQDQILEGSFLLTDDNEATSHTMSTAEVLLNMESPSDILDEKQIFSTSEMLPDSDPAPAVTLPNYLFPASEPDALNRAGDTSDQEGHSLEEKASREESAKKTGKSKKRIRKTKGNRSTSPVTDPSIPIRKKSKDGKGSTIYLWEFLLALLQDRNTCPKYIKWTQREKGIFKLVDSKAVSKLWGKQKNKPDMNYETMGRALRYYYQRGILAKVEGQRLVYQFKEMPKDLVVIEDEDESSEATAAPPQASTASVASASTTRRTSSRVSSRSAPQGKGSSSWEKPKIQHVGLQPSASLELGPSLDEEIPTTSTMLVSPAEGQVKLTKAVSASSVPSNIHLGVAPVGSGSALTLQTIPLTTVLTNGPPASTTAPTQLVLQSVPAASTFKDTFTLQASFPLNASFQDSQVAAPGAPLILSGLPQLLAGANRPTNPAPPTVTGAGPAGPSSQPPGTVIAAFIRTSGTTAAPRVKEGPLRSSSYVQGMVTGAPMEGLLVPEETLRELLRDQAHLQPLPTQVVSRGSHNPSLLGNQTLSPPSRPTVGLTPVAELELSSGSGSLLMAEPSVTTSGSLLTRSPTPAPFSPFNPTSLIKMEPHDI
Summary of the method: as §1

[15] = target: T9, ELK4 (Homo sapiens, UniProt P28324-2 1-405); conditions: protein: recombinant; tags: N-terminal GST; dsDNA, one strand shown
T9 sequence: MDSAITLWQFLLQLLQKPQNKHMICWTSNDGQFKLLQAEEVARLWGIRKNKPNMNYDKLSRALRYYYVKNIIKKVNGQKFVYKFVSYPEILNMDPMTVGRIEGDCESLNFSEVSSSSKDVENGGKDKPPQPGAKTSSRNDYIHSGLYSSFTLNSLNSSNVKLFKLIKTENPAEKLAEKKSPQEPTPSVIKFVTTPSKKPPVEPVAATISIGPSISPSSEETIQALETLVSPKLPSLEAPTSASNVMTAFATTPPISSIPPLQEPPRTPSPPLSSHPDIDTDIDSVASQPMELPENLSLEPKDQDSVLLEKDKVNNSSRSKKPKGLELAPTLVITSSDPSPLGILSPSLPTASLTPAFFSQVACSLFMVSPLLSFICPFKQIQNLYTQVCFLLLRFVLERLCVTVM
Summary of the method: as §1

[16] = target: T10, ETV2 (Homo sapiens, UniProt O00321 1-342); conditions: protein: recombinant; tags: N-terminal GST; dsDNA, one strand shown
T10 sequence: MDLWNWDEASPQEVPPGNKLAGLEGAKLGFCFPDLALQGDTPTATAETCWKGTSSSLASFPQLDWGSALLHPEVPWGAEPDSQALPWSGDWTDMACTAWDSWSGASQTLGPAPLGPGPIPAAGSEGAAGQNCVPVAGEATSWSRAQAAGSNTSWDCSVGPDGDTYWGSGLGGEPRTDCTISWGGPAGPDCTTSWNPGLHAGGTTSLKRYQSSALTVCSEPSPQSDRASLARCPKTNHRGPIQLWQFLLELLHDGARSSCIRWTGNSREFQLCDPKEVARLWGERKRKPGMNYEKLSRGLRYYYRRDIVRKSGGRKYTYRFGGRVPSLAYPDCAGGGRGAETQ
Summary of the method: as §1

[17] = target: T11, ELF3 (Homo sapiens, UniProt P78545 1-371); conditions: protein: recombinant; tags: N-terminal GST; dsDNA, one strand shown
T11 sequence: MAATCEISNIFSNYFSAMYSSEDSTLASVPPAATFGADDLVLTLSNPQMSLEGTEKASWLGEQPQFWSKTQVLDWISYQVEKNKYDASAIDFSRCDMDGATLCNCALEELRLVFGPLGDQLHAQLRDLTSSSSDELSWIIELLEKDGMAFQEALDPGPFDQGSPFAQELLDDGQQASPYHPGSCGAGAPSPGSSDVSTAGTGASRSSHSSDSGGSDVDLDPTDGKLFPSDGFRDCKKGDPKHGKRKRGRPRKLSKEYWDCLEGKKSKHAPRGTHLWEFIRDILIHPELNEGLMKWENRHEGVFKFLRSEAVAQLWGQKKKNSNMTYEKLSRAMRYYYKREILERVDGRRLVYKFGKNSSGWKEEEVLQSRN
Summary of the method: as §1

[18] = target: CRX (Homo sapiens, UniProt O43186 1-299); conditions: protein: recombinant; tags: N-terminal GST; dsDNA, one strand shown
Sequence of CRX (O43186 whole entry): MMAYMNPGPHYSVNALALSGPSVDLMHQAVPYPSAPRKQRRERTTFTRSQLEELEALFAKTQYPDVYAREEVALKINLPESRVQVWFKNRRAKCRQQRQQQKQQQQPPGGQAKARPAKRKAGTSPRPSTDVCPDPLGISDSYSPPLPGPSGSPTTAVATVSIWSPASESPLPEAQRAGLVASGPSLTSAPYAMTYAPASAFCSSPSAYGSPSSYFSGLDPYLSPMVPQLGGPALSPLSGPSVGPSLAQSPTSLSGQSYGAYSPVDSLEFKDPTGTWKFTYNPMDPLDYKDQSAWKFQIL
Summary of the method: as §1

[19] = target: ETV1 (Homo sapiens, UniProt P50549 1-477); conditions: protein: recombinant; tags: N-terminal GST; dsDNA, one strand shown
Sequence of ETV1 (P50549 whole entry): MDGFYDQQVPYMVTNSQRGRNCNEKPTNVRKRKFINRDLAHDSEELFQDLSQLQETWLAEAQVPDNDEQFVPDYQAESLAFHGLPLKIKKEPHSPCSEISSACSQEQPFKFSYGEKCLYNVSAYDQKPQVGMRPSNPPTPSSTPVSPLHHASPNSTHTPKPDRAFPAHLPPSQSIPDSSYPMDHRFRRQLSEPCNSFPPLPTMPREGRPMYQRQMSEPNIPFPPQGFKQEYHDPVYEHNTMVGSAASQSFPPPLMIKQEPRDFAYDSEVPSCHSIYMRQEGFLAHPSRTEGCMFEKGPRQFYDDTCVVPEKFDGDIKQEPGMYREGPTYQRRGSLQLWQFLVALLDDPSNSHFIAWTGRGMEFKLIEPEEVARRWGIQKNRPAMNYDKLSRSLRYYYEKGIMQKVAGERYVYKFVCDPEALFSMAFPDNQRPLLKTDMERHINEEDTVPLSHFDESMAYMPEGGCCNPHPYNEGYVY
Summary of the method: as §1

For CTCTAT, the binding signal [1] was 1.09 fold enrichment (6-mer frequency, TF over GST control), the binding signal [2] was 1.22 fold enrichment (6-mer frequency, TF over GST control) and the binding signal [3] was 1.2 fold enrichment (6-mer frequency, TF over GST control). The binding signal [4] was 1.17 fold enrichment (6-mer frequency, TF over GST control), the binding signal [5] was 1.22 fold enrichment (6-mer frequency, TF over GST control) and the binding signal [6] was 1.09 fold enrichment (6-mer frequency, TF over GST control). The binding signal [7] was 1.16 fold enrichment (6-mer frequency, TF over GST control), the binding signal [8] was 1.17 fold enrichment (6-mer frequency, TF over GST control) and the binding signal [9] was 1.11 fold enrichment (6-mer frequency, TF over GST control). The binding signal [10] was 1.11 fold enrichment (6-mer frequency, TF over GST control), the binding signal [11] was 1.15 fold enrichment (6-mer frequency, TF over GST control) and the binding signal [12] was 1.11 fold enrichment (6-mer frequency, TF over GST control). The binding signal [13] was 1.05 fold enrichment (6-mer frequency, TF over GST control), the binding signal [14] was 1.18 fold enrichment (6-mer frequency, TF over GST control) and the binding signal [15] was 1.19 fold enrichment (6-mer frequency, TF over GST control). For the same sequence, the binding signal [16] was 1.21 fold enrichment (6-mer frequency, TF over GST control), the binding signal [17] was 1.2 fold enrichment (6-mer frequency, TF over GST control) and the binding signal [18] was 1.1 fold enrichment (6-mer frequency, TF over GST control). The binding signal [19] was 1.13 fold enrichment (6-mer frequency, TF over GST control).
